The text below walks through data of the supplement of paper PMC6992640.

± gives the standard deviation of the averaged measurements.

Among the test systems are HCI01; HCI03; HCI09; HCI11; HCI13; HCI16; UCD52; WHIM2; WHIM30.
Assay in all cases: cell viability (% of vehicle); higher = less cytotoxic
Details in all cases: 10 µM; 72 h
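Further: PDX cells carrying CMV promoter-driven luciferase, viability read as total photon flux per second by IVIS imaging following D-luciferin, vehicle control 0.1% DMSO.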

Take `O=C(CS(=O)Cc1ccco1)NCC=CCOc1cc(CN2CCCCC2)ccn1` (stereo not given) [Lafutidine]: the cell viability with HCI01 amounted to 137 ± 32; in the experiment with HCI03, 136; in the experiment with HCI09, 107 ± 3.1; with HCI11, 108; in the experiment with HCI13, 190 ± 46; with HCI16, 119. The cell viability in the experiment on UCD52 (cells of a triple-negative basal-like breast cancer xenograft) is 89.1 ± 3.8; in the experiment with WHIM2, 88.6 ± 19; in the experiment with WHIM30 it was 114 ± 2.
As for `CC(C)(C)NC(=O)NC(C(=O)N1CC2C(C1C(=O)NC(CC1CCC1)C(=O)C(N)=O)C2(C)C)C(C)(C)C` (stereo not given) [Boceprevir], the cell viability was determined as 100 ± 19 with HCI01; 83.8 in the experiment with HCI03; 87.2 ± 6.2 in the experiment on HCI09 (cells of a triple-negative luminal androgen receptor type breast cancer xenograft); 101 in the experiment with HCI11; 72.5 ± 1.2 with HCI13; 65.1 with HCI16. In addition, the values for the cell viability in the experiment with UCD52, in the experiment with WHIM2 and with WHIM30 were 80.1 ± 16, 80.7 ± 15 and 85.1 ± 8.9, respectively.
Consider `Cc1nc(=O)c2cc(CN(C)c3ccc(C(=O)NC(CCC(=O)O)C(=O)O)s3)ccc2[nH]1` (stereo not given) [Raltitrexed], for which the cell viability with HCI01 was 93.9 ± 5.5; in the experiment on HCI03 (cells of an ER-positive luminal breast cancer xenograft) it was 122; with HCI09, 104 ± 27; in the experiment on HCI11 (cells of an ER-positive luminal breast cancer xenograft), 86.9; in the experiment on HCI13 (cells of an ER-positive luminal breast cancer xenograft) it was 95.59 ± 0.3; in the experiment on HCI16 (cells of a triple-negative basal-like breast cancer xenograft), 99. For the same compound, the values for the cell viability in the experiment on UCD52 and in the experiment on WHIM2 (cells of a triple-negative basal-like breast cancer xenograft) were 106 ± 4 and 116 ± 2, respectively.
Consider `CCCNC(C)C(=O)Nc1c(C)csc1C(=O)OC.Cl` (stereo not given) [Articaine HCl], for which the cell viability in the experiment on HCI01 (cells of a triple-negative basal-like breast cancer xenograft) stood at 104 ± 4.9; with HCI03 it was 115; in the experiment on HCI09, 116 ± 7; in the experiment on HCI11 it was 96.9; in the experiment with HCI13, 79.6 ± 10; in the experiment with HCI16, 133. Further, the cell viability worked out at 94.3 ± 5.7 in the experiment on UCD52, 104 ± 18 in the experiment on WHIM2 and 129 ± 5.7 in the experiment on WHIM30 (cells of a triple-negative basal-like breast cancer xenograft).
With `NC(CO)(CO)CO.O=C(c1ccccc1)c1ccc2n1CCC2C(=O)O` (stereo not given) [Ketorolac tromethamine salt], the cell viability in the experiment on HCI01 amounted to 123 ± 15; with HCI03, 174; with HCI09, 146 ± 70; with HCI11, 102; in the experiment on HCI13 it was 122 ± 26; with HCI16, 131. In addition, the cell viability was 145.6 ± 0.93 with UCD52, 130 ± 15 in the experiment with WHIM2 and 116 ± 4.2 in the experiment with WHIM30.
Consider `O=C1OC(C(O)CO)C(O)=C1O` (stereo not given) [Vitamin C], for which the cell viability amounted to 76.9 ± 31 in the experiment with HCI01; 111 in the experiment with HCI03; 93.6 ± 11 in the experiment on HCI09; 84.3 in the experiment on HCI11; 90 ± 12 in the experiment on HCI13; 108 in the experiment on HCI16. The cell viability came out at 75 ± 3.8 with UCD52, 113 ± 34 in the experiment with WHIM2 and 135 ± 5.2 with WHIM30.
For the compound `COc1c2ccoc2cc2oc(=O)ccc12` [5-Methoxypsoralen], the cell viability amounted to 103 ± 24 in the experiment on HCI01; 142 in the experiment on HCI03; 93.1 ± 13 in the experiment on HCI09; 93.8 in the experiment with HCI11; 121 ± 3.1 in the experiment on HCI13; 109 in the experiment on HCI16. The cell viability in the experiment with UCD52 amounted to 85.2 ± 13; in the experiment with WHIM2, 103 ± 3.7; with WHIM30, 93 ± 3.1.
On to `COc1cc(C(=O)NC2CCCNC2)cc(OC)c1OC` (stereo not given) [Troxipide], for which the cell viability with HCI01 is 98.8 ± 1; in the experiment with HCI03 it was 110; in the experiment with HCI09, 107 ± 28; in the experiment on HCI11 it was 96.3; in the experiment with HCI13 it was 57.8 ± 3.5; in the experiment on HCI16 it was 106. For the same compound, the cell viability in the experiment with UCD52 is 96.8 ± 7.8; with WHIM2, 103 ± 15; in the experiment with WHIM30, 137 ± 11.
In the case of `Cc1ccsc1C(=CCCN1CCC[C@@H](C(=O)O)C1)c1sccc1C` [Tiagabine], the cell viability is 96.4 ± 12 with HCI01; 81.9 with HCI03; 105 ± 4.9 in the experiment with HCI09; 84.2 with HCI11; 96.9 ± 1.7 with HCI13; 115 in the experiment on HCI16. Also, the values for the cell viability in the experiment with UCD52, with WHIM2 and in the experiment on WHIM30 were 89.1 ± 5.2, 100 ± 22 and 96 ± 12, respectively.
